This note sets out measurements from PubChem BioAssay (NCI).

Test systems include NCI-H23 lung; NCI-H226 lung; NCI-H322M lung; HOP-62 NSCLC; NCI-H460 lung; HOP-92 NSCLC; NCI-H522 lung; A549/ATCC NSCLC; 786-0 renal; COLO 205 colon; DU-145 prostate; K-562 leukemia; MALME-3M melanoma; MDA-MB-231 breast; SF-268 CNS; SF-295 CNS; SF-539 CNS; UACC-257 melanoma; M14 melanoma.
Holding throughout (test): NCI-60 one-dose screen, 48 h (100 = growth as untreated, 0 = no growth, -100 = all killed)
Settings in all cases: 10 µM unless noted

About 83,000 compounds went through this panel and 20% of them were active in at least one assay; those are over-represented in the sample as a whole.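 Single-dose data. Exposure time 48 hours. Values below 10 considered active.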 A number with no mark means an inactive call. Activity calls are given as the source filed them.

`Clc1cc(Cl)cc(N2N=C(c3cccc(Nc4ccncc4)c3)CC2c2ccccc2)c1` (configuration not stated): the growth in the test with NCI-H23 lung was 82.8%; in the test on NCI-H226 lung, 93.1%; in the test on NCI-H322M lung, 78%; with HOP-62 NSCLC, 43.6%; with NCI-H460 lung it was -76.1% (active); with HOP-92 NSCLC it was 55.7%. Besides, the growth with NCI-H522 lung was 65.2%; with A549/ATCC NSCLC it was 45.5%; in the test with 786-0 renal, 86.3%; in the test with COLO 205 colon it was -49.7% (active); in the test with DU-145 prostate, 35.7%; with K-562 leukemia, 0.584% (active). The growth is 32.7% with MALME-3M melanoma; 58.1% in the test with MDA-MB-231 breast; 84.3% in the test with SF-268 CNS; 9.59% (active) with SF-295 CNS; 80.9% in the test with SF-539 CNS; 84.7% in the test on UACC-257 melanoma. Further, the growth with M14 melanoma is 64.1%.
With `Cc1ccc(-c2c(Br)c(OC(=O)CO[C@@H]3C[C@H](C)CC[C@H]3C(C)C)c(-c3ccc(C)cc3C)c(Br)c2OC(=O)CO[C@H]2C[C@@H](C)CC[C@@H]2C(C)C)c(C)c1`, the growth with NCI-H23 lung is 98.6%; in the test on NCI-H226 lung, 56.2%; in the test with NCI-H322M lung it was 103%; with HOP-62 NSCLC, 94.5%; with NCI-H460 lung it was 105%; in the test on HOP-92 NSCLC, 93.6%. For the same compound, the growth in the test on NCI-H522 lung was 79.4%; in the test with A549/ATCC NSCLC, 88.9%; in the test with 786-0 renal, 96.8%; in the test with COLO 205 colon it was 95.3%; with DU-145 prostate, 106%; in the test on K-562 leukemia it was 110%. The growth was 106% with MALME-3M melanoma; 96.1% with MDA-MB-231 breast; 100% in the test with SF-268 CNS; 96.2% in the test on SF-295 CNS; 101% in the test with SF-539 CNS; 98.8% in the test with UACC-257 melanoma. Further, the growth with M14 melanoma was 91.5%.
Take `COc1ccccc1-c1c(-c2ccc(Cl)cc2)c2cc3c(cc2[nH]c1=O)OCCO3`: the growth in the test on NCI-H23 lung was 72.8%; in the test on NCI-H226 lung it was 84%; in the test on NCI-H322M lung, 89%; with HOP-62 NSCLC, 89.8%; with NCI-H460 lung it was 66.3%; in the test with HOP-92 NSCLC, 80.7%. For the same compound, the growth in the test on NCI-H522 lung is 62.4%; in the test on A549/ATCC NSCLC it was 63.6%; in the test with 786-0 renal, 85.4%; in the test with COLO 205 colon, 92.6%; in the test with DU-145 prostate it was 83.6%; with K-562 leukemia, 44.3%. Besides, the growth is 87.4% with MALME-3M melanoma; 95.5% with MDA-MB-231 breast; 68.2% in the test with SF-268 CNS; 58.5% with SF-295 CNS; 88.2% in the test on SF-539 CNS; 73% with UACC-257 melanoma. The growth with M14 melanoma is 72.5%.
`O=C(N/N=C/c1cccnc1)c1ccccc1Nc1cccc(C(F)(F)F)c1`: the growth was 94.2% in the test on NCI-H23 lung; 109% in the test with NCI-H226 lung; 85.6% with NCI-H322M lung; 77.5% in the test on HOP-62 NSCLC; 102% with NCI-H460 lung; 72% in the test on HOP-92 NSCLC. The growth with NCI-H522 lung is 81.8%; with A549/ATCC NSCLC, 42.4%; in the test with 786-0 renal it was 83.7%; in the test with COLO 205 colon, 105%; with DU-145 prostate, 91.1%; with K-562 leukemia it was 41.5%. Further, the growth was 65% in the test with MALME-3M melanoma; 118% in the test with MDA-MB-231 breast; 76.6% in the test with SF-268 CNS; 64.7% in the test with SF-295 CNS; 96.7% with SF-539 CNS; 75.3% in the test on UACC-257 melanoma. For the same compound, the growth in the test on M14 melanoma is 73%.
For the compound `COc1cc(NCC(O)CN(CC(C)C)C2CCCC2)c2ncccc2c1` (configuration not stated), the growth is 77.6% with NCI-H23 lung; 94.3% in the test on NCI-H226 lung; 110% with NCI-H322M lung; 86.5% in the test with HOP-62 NSCLC; 89.4% with NCI-H460 lung; 73.8% with HOP-92 NSCLC. The growth is 70.6% in the test with NCI-H522 lung; 66.1% with A549/ATCC NSCLC; 89.3% in the test on 786-0 renal; 97% in the test on COLO 205 colon; 98.4% in the test with DU-145 prostate; 73.2% in the test with K-562 leukemia. The growth in the test with MALME-3M melanoma was 147%; with MDA-MB-231 breast it was 66.8%; in the test on SF-268 CNS, 82.7%; in the test with SF-295 CNS it was 92.2%; in the test with SF-539 CNS, 99.8%; with UACC-257 melanoma, 85.5%. In addition, the growth in the test with M14 melanoma was 95.8%.
Regarding `Cn1c(COC(=O)NCCn2ccnc2)nc2c(N3CCOCC3)nc(-c3ccccc3)nc21`, the growth is -74.8% (active) in the test on NCI-H23 lung; -53.8% (active) in the test with NCI-H226 lung; 33.4% in the test on NCI-H322M lung; -40.4% (active) with HOP-62 NSCLC; -72.1% (active) in the test with NCI-H460 lung; -75.2% (active) in the test with HOP-92 NSCLC. The growth in the test with NCI-H522 lung was -54.7% (active); in the test on A549/ATCC NSCLC it was -36.2% (active); in the test on 786-0 renal, -89.7% (active); in the test with COLO 205 colon it was -57.3% (active); with DU-145 prostate it was -89.9% (active); in the test on K-562 leukemia, 4.31% (active). Moreover, the growth is -93.9% (active) with MALME-3M melanoma; -90.6% (active) in the test with MDA-MB-231 breast; -61.6% (active) in the test on SF-268 CNS; 18% with SF-295 CNS; -99.6% (active) with SF-539 CNS; -56.7% (active) in the test on UACC-257 melanoma. In addition, in the test with M14 melanoma, the growth was -72.5% (active).
Turning to `CN(C)C(=O)OCc1nc2c(N3CCOCC3)nc(-c3ccccc3)nc2n1C`, the growth in the test with NCI-H23 lung is -67.3% (active); in the test with NCI-H226 lung it was -66.1% (active); in the test on NCI-H322M lung, 53.4%; in the test with HOP-62 NSCLC, -46.9% (active); in the test on NCI-H460 lung, -71.8% (active); with HOP-92 NSCLC it was -68.4% (active). For the same compound, the growth is -46.8% (active) with NCI-H522 lung; -29.6% (active) in the test on A549/ATCC NSCLC; -71.3% (active) in the test on 786-0 renal; -70.5% (active) in the test on COLO 205 colon; -74.4% (active) with DU-145 prostate; 5.32% (active) with K-562 leukemia. Further, the growth is -92.8% (active) in the test with MALME-3M melanoma; -86.5% (active) in the test with MDA-MB-231 breast; -59.9% (active) in the test on SF-268 CNS; 29.9% with SF-295 CNS; -98.3% (active) in the test on SF-539 CNS; -65.4% (active) in the test with UACC-257 melanoma. In the test on M14 melanoma, the growth is -54.5% (active).
With `COc1cc(OC)cc(C2C3=C(COC3=O)Nc3cc(OC)ccc32)c1` (configuration not stated), the growth in the test with NCI-H23 lung was 12.1%; in the test on NCI-H226 lung, -3.11% (active); with NCI-H322M lung, 50.5%; in the test on HOP-62 NSCLC, 22%; in the test on NCI-H460 lung, 4.2% (active); with HOP-92 NSCLC, 52.6%. The growth with NCI-H522 lung is -40.5% (active); with A549/ATCC NSCLC, 16.6%; with 786-0 renal, 11%; in the test with COLO 205 colon it was -74.1% (active); in the test on DU-145 prostate, -30.2% (active); in the test with K-562 leukemia it was 11.9%. Further, the growth in the test with MALME-3M melanoma was 71.6%; with MDA-MB-231 breast, -7.98% (active); in the test on SF-268 CNS, 18.1%; with SF-295 CNS, 10.9%; in the test with SF-539 CNS, 1.4% (active); in the test with UACC-257 melanoma it was 45.5%. Further, the growth in the test on M14 melanoma was 3.85% (active).
